Among the data in PubChem BioAssay (NCI) are growth inhibition values, retold here.

About 79,000 compounds went through this panel and 15% of them were active in at least one assay; those are over-represented in the sample as a whole. Values without a mark were called inactive. Active and inactive are the calls of the source. Cut-off read from the data, not from the text of the source: active = growth inhibition above about 70%; inactive = the rest.

A short description of test [1]: NCI Yeast Anticancer Drug Screen. Data for the rad50 strain (AID 155).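 Note: 0% = growth of vehicle-only cultures of the same strain.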 The conditions noted are these: S. cerevisiae rad50 strain growth inhibition; at 50.0 µM; active compounds read high. In outline: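 Readout: growth inhibition relative to vehicle-treated cultures. Compound exposure was carried out in a genetically defined yeast strain deficient in DNA damage repair.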

Test [2] in a line: NCI Yeast Anticancer Drug Screen. Data for the mec2-1 strain (AID 157). As to conditions: S. cerevisiae mec2-1 strain, at 50.0 µM, active compounds read high. The gist of the method:
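mec2-1 yeast strain, carrying an alteration in DNA damage repair or cell cycle control, was exposed to compounds; growth inhibition was measured relative to vehicle-treated controls.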

A short description of test [3]: NCI Yeast Anticancer Drug Screen. Data for the sgs1 mgt1 strain (AID 161).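 Note: 0% = growth of cultures given vehicle only.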 The conditions noted are these: S. cerevisiae sgs1 mgt1 strain, at 50.0 µM, active compounds read high. The gist of the method: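 Percent growth inhibition was derived by comparing compound-exposed mutant yeast with vehicle-exposed cultures. The strain carries alterations in DNA damage repair.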

Test [4] in a line: NCI Yeast Anticancer Drug Screen. Data for the cln2 rad14 strain (AID 165).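 Note: 0% = growth equal to vehicle treated cultures.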 The conditions noted are these: S. cerevisiae cln2 rad14 strain, at 50.0 µM, active compounds read high. The gist of the method:
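Yeast carrying cln2 and rad14 alterations (cell cycle control and DNA damage repair) were exposed to compounds. Growth inhibition was measured against vehicle-treated controls.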

Test [5] is described as follows: NCI Yeast Anticancer Drug Screen. Data for the bub3 strain (AID 167). The conditions noted are these: S. cerevisiae bub3 mutant strain, at 50.0 µM, active compounds read high. In outline:
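Readout: yeast growth inhibition, expressed relative to vehicle-only wells. The test organism is a mutant strain from a panel with lesions in DNA repair or checkpoint genes.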

A short description of test [6]: NCI Yeast Anticancer Drug Screen. Data for the mlh1 rad18 strain (AID 175). As to conditions: S. cerevisiae mlh1 rad18 strain growth inhibition; at 50.0 µM; active compounds read high. The gist of the method:
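Growth inhibition of the yeast strain was measured after compound exposure and expressed relative to vehicle-treated controls. The strain carries defined defects in DNA damage repair.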

For the molecule `CN(C)CCNC(=O)c1cccc(N(C)C(=O)c2ccccc2)c1[N+](=O)[O-]`, the growth inhibition in test [1] was 6.65%; in test [2], -9.45%; in test [3] it was 6.5%; in test [4], 17.6%; in test [5], 7.05%; in test [6] it was 3.15%.

Take `O=C1NC(=S)S/C1=C/C=C/c1ccccc1[N+](=O)[O-]`: the growth inhibition in test [1] was 2.95%; in test [2], 0.85%; in test [3] it was -3.9%; in test [4], -16.6%; in test [5], 42.5%; in test [6], -16.6%.

Take `Oc1ccc2cccc(O)c2c1`: the growth inhibition in test [1] is -17.6%; in test [2] it was -33.6%; in test [3], 37.5%; in test [4], 19.9%; in test [5] it was 12%; in test [6] it was 3.9%.

For `CCCCCCCC(=O)OCC1OC(n2cc(F)c(=O)[nH]c2=O)C(NC(=O)OCc2ccccc2)C(O)C1O` (centres undefined), the growth inhibition in test [1] was -15.1%; in test [2] it was -13.8%; in test [3] it was -66.8%; in test [4], -7.1%; in test [5], -12.4%; in test [6], -17.6%.

For the molecule `CCCCCC/C(=C\c1ccc(O)cc1)C(=O)O`, the growth inhibition is 17.6% in test [1]; 36.1% in test [2]; 32.8% in test [3]; 47.9% in test [4]; 39.6% in test [5]; 41.8% in test [6].

As to `COc1ccc2c(c1)c1cc(OC)ccc1n2CCCCOc1ccc(-c2c3ccccc3c(-c3ccc(OCCCCn4c5ccc(OC)cc5c5cc(OC)ccc54)cc3)c3ccccc23)cc1`, the growth inhibition is 29.1% in test [1]; 1.85% in test [2]; -1.1% in test [3]; 23.9% in test [4]; 7.9% in test [5]; 29.6% in test [6].

Consider `O=c1[nH]nc(-c2ccccc2)n1-c1ccncc1`, for which the growth inhibition in test [1] was -4.65%; in test [2], 0.3%; in test [3], -6.45%; in test [4] it was -4.65%; in test [5] it was 12.7%; in test [6], 0.65%.

`COc1c2c(c(Cc3c4c(c(OC)c5c3OCO5)OC(C)C4)c3c1OCO3)CC(C)O2` (centres undefined): the growth inhibition is 24.1% in test [1]; 2.35% in test [2]; 5.65% in test [3]; 6.05% in test [4]; -10.1% in test [5]; -7.3% in test [6].

Take `Cc1nc(N)sc1N=Nc1ccc(Br)cc1Br`: the growth inhibition was 85.2% (active) in test [1]; 68.8% in test [2]; 86.8% (active) in test [3]; 63.1% in test [4]; 46.9% in test [5]; 76.4% (active) in test [6].

Regarding `C=CS(=O)CCCCCCC` (centres undefined), the growth inhibition in test [1] was 25.1%; in test [2], -1.3%; in test [3], -13.9%; in test [4] it was -68.5%; in test [5], 4.45%; in test [6], -34.4%.

Regarding `C=CCOC(=O)/C=C\C(=O)OCC=C`, the growth inhibition is -4.6% in test [1]; 30.6% in test [2]; 6.8% in test [3]; -25.3% in test [4]; 9.1% in test [5]; 3.15% in test [6].

For `CCCCCCO[Si](OCCCCCC)(OCCCCCC)OCCCCCC`, the growth inhibition in test [1] is -35.1%; in test [2], -32.4%; in test [3], -10.8%; in test [4], 17.4%; in test [5], -17.8%; in test [6], -17.4%.

Consider `CC(=O)N(C(C)=O)c1cc2c3c(c1)CCCN3CCC2`, for which the growth inhibition in test [1] is 2.2%; in test [2], -40.8%; in test [3] it was -22.1%; in test [4] it was -36.8%; in test [5], -16.1%; in test [6], -1.6%.

Regarding `CCCCCC(=O)OCC(COC(=O)CCCCC)OC(=O)CCCCC`, the growth inhibition in test [1] is -2.65%; in test [2], 23.1%; in test [3], -5.05%; in test [4], 12.6%; in test [5], 10.9%; in test [6], 20.6%.

`Cc1ccc2nc(CC(=O)c3ccc(F)cc3)c(=O)[nH]c2c1`: the growth inhibition in test [1] was 1.85%; in test [2], 18.8%; in test [3] it was 16.1%; in test [4] it was 27.8%; in test [5] it was 18.1%; in test [6] it was 34.9%.

On to `COc1ccc(C(=O)c2ccccc2)c(OC(=O)Nc2c(Cl)cccc2Cl)c1`, for which the growth inhibition in test [1] was -4.25%; in test [2], -23.9%; in test [3], 10.2%; in test [4], 1.05%; in test [5], -0.1%; in test [6], 22.6%.

For the molecule `CCOCCOCCOC(=O)C(C)O` (centres undefined), the growth inhibition was 14.7% in test [1]; 7.1% in test [2]; 2.25% in test [3]; 6.55% in test [4]; -18.6% in test [5]; -3.4% in test [6].

On to `O=C1c2ccccc2C(=O)N1/N=C/c1ccc([N+](=O)[O-])cc1`, for which the growth inhibition in test [1] was -4.4%; in test [2], -17%; in test [3], -16.3%; in test [4] it was -11.5%; in test [5], -13.9%; in test [6], -22.5%.

In the case of `CN(C)S(=O)(=O)Cc1ccccc1`, the growth inhibition is 7.95% in test [1]; -6.65% in test [2]; -6.65% in test [3]; -73.5% in test [4]; 6.75% in test [5]; -7.1% in test [6].
